Bioassay records deposited in PubChem by National Center for Advancing Translational Sciences (NCATS).
FMDV inh: foot and mouth disease virus antiviral activity; Potency, µM (top dose mostly 57.9 µM), without a hit: top-dose activity change, negative = inhibition, usual class: inhibitors; FMDV antiviral cell-based qHTS; actives 1.2% (n = 410,000); calls by dose curve; tested in HEK293T cells; note: read-out not given here; potency is the fitted concentration of half-maximal effect; nearly all actives have a fitted effect of over 45% in size
HCMV inh: human cytomegalovirus inhibition. actives 4.5% (n = 410,000). activity change, negative = inhibition, % at 57.5 µM. HFF cells, HCMV-luciferase reporter, 72 h; active compounds read low; in the data active = activity change below about -60%; inconclusive = no clear call, values can overlap the other calls; inactive = above about -39%
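Two-dose cell screen: HFF monolayers treated with compounds and infected with luciferase-expressing HCMV at 1 PFU/cell, 72 h at 37C, then lysed for luciferase measurement.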
Marburg entry inh: blocks Marburg virus binding to or entry into cells. actives 1.8% (n = 300,000). Marburg virus pseudotyped entry inhibition, cell reporter. Potency, µM (titrated, usually from 37.8 µM), for inactives: top-dose activity change, negative = inhibition, most hits filed as inhibitors. AID 540276; calls by dose curve; tested in HEK293 cells; note: potency is the fitted concentration of half-maximal effect
Lassa entry inh: blocks Lassa virus binding to or entry into cells; Lassa virus pseudotype entry inhibition, cell reporter; Potency, µM (titrated, usually from 37.9 µM), without a hit: top-dose activity change, negative = inhibition, most hits filed as inhibitors; actives 1.2% (n = 300,000); AID 540256; calls by dose curve; tested in HEK293 cells; note: potency is the fitted concentration of half-maximal effect; nearly all actives have a fitted effect of over 50% in size
VACV Venus inh: inhibitors of vaccinia virus (Venus reporter); Vaccinia virus Venus reporter expression, fluorescence; Potency, µM (doses to about 36.5 µM), for inactives: at the highest dose activity change, negative = inhibition, usual class: inhibitors; actives 0.46% (n = 330,000); calls by dose curve; tested in A549 cells; note: potency is the fitted concentration of half-maximal effect; nearly all actives have a fitted effect of over 30% in size
Vaccinia mCherry: inhibitors of vaccinia virus infection (mCherry reporter signal). Vaccinia virus mCherry reporter infection, fluorescence. Potency, µM (highest dose often 36.5 µM), for the others: at the highest dose activity change, negative = inhibition, usual class: inhibitors. actives 0.63% (n = 310,000); calls by dose curve; tested in A549 cells; note: potency is the fitted concentration of half-maximal effect; nearly all actives have a fitted effect of over 35% in size
The depositor's hits bear a star; i = inactive; ? = inconclusive; nt = no result shown; [ ] = dose if it differs, or a comment. Sampled rows, rich in hits. Any-hit rate of the full collection: about 6.5%. % is set by controls: 0 for no effect and ±100 for the full control effect.

SMILES	FMDV inh	HCMV inh	Marburg entry inh	Lassa entry inh	VACV Venus inh	Vaccinia mCherry
COc1ccccc1CC1(C)C(=O)Nc2c(Cl)cccc21 (configuration not stated)	-20%	-73*	nt	nt	-12%	i
CCCCNC(=O)Cn1c(SCc2ccccc2C)nc2ccncc21	nt	nt	nt	nt	-9%	22%
O=C(CN1C(=O)C2(SCC(=O)N2c2ccccc2)c2ccccc21)Nc1ccccc1C(F)(F)F (configuration not stated)	-15%	9	nt	12%[46.1 µM]	2%	-1%
O=C(NCc1ccncc1)c1cnn(-c2nccc(-c3cccs3)n2)c1C1CC1	-1%	nt	nt	nt	-5%	-13%
COc1ccc(C(=O)O)cc1N1C(=O)Nc2ccccc2N1O	1%	-23	nt	nt	-6%	-2%
COc1ccc(C2=NC3(CCCCCC3)N(CC(=O)Nc3ccc(C)c(C)c3)C2=O)cc1	-3%	-19	?	?	-22%	-20%
Cc1cc(Br)c2nc(-c3ccc(Cl)cc3)c(Cc3cccc(Cl)c3)n2c1	nt	25	nt	nt	nt	nt
CN(C)c1ccc(/C=C/c2nc3ccccc3c(=O)[nH]2)cc1	10µM*	25	nt	nt	-15%	i
CN1CCc2cc(Cl)c(O)cc2[C@H]2c3ccccc3CC[C@@H]21	0%	nt	nt	nt	nt	nt
Cn1c(N)c(C(=O)COC(=O)/C=C/c2ccc(Cl)cc2Cl)c(=O)n(C)c1=O	40µM*	-4	-5%	5%	-13%	i
CCCCSC(=S)NC1CCS(=O)(=O)C1 (configuration not stated)	-27%	-84*	?	4%	-25%	?
CCn1c(O)c(C(=O)C[C@@H]2NCCc3ccccc32)c(=O)n(CC)c1=S	nt	nt	-22%	nt	nt	nt
CCC(=O)NC(c1cccs1)c1ccc2cccnc2c1O (configuration not stated)	4%	-101*	nt	nt	?	?
Cc1ccc([N+](=O)[O-])cc1Nc1nc(N2CCOCC2)nc(N2CCOCC2)n1	-21%	-70*	?	21%[46.1 µM]	-3%	-2%
COC(=O)C(Sc1ccc(Cl)cc1)C1SC(=S)N(Cc2ccccc2)C1=O (configuration not stated)	32µM*	-5	nt	nt	-18%	-9%
CCNC(=O)NC(=O)COC(=O)c1ccccc1SCC(=O)NC(=O)NCC	-73%	125	14µM*	?	-12%	-15%
CC(C)Oc1ccc(CNC(=O)c2ccc(NC(=O)c3nsc4ccccc34)cc2)cc1	-11%	68	nt	?	-8%	8%
Cc1ccc(S(=O)(=O)N(C)c2cccc3c2S(=O)(=O)N([C@H](C)c2ccccc2)C[C@@H](COCc2ccccc2)O3)cc1	nt	-65*	nt	nt	nt	nt
CCCNC(=O)Cn1c(=O)/c(=C/c2ccc(-c3ccc([N+](=O)[O-])cc3)o2)s/c1=C\C(=O)C(C)(C)C	-1%	-96*	?	2%[46.1 µM]	59%	?
COc1ccc2c3c(n(C)c2c1)[C@H](CO)N(C(=O)Cc1ccccc1)CC31CCN(C(=O)Cc2ccccc2)CC1	nt	24	nt	nt	nt	nt
CC1CCc2nc(N)c(C#N)c(-c3cccnc3)c2C1 (configuration not stated)	?	-66*	nt	nt	-8%	i
C[C@@H](NC(=O)/C(C#N)=C/c1ccc(O)c(O)c1)c1ccccc1	-19%	-98*	?	-27%	-13%	?
CCC(=O)N1CCN(c2nc(CC)nc3sc4c(c23)CCCC4)CC1	?	-28	-30%	?	-26%	-14%
Cc1ccc(Oc2cccc3c2S(=O)(=O)N([C@H](C)c2ccccc2)C[C@@H](COCc2ccccc2)O3)cc1	nt	-78*	nt	nt	nt	nt
COc1c(C)cc(C(=O)C2CCCN(Cc3ccccn3)C2)cc1C (configuration not stated)	-22%	-65*	?	-26%[46.1 µM]	-6%	-10%
SMILES	FMDV inh	HCMV inh	Marburg entry inh	Lassa entry inh	VACV Venus inh	Vaccinia mCherry
N#C/C(=C\c1ccc(O)c([N+](=O)[O-])c1)C(=O)NCc1ccccc1	-8%	-2	nt	nt	nt	nt
CC(=O)N1N=C(c2ccco2)CC1c1ccco1 (configuration not stated)	11%	-16	3%	-2%	-8%	-13%
CC(C)N(C(=O)[C@H]1C[C@H](CC(=O)NCCC2=CCCCC2)C(=O)N2CCc3c([nH]c4ccc(Cl)cc34)[C@]12C)C(C)C	?	-91*	nt	nt	16µM*	?
COc1ccc(-c2cc(NC=O)c3ncc(-c4ccc(OC)c(OC)c4)n3c2)c(OC)c1	-36%	-74*	nt	nt	?	-22%
CCCCNC(=O)c1cccc2c(=O)c(C)c(-c3ccccc3)oc12	0%	-68*	-23%	?	-18%	i
O=C(Nc1ccc(CN2CCOCC2)cc1)c1ccc(-c2cc(Cl)ccc2Cl)o1	28µM*	?	?	-30%	?	?
Cc1ccccc1-n1c(-c2ccco2)n[nH]c1=S	-12%	9	?	11%	-12%	i
Cc1nn(C)c(Oc2ccccc2)c1CCNC(=O)C(C)(C)C	-14%	-83*	nt	nt	nt	nt
CSc1ccc(CNC(=O)c2ccc(NC(=O)c3nsc4ccccc34)cc2)cc1	-5%	-96*	nt	6%[46.1 µM]	-5%[7.34 µM]	-8%[7.34 µM]
COc1ccc(C2Sc3ccccc3N(CCN(C)C)C(=O)[C@@H]2OC(C)=O)cc1 (some centres not stated)	-5%	nt	?	nt	-5%	-2%
CC(=O)c1ccc(OCC(=O)N(C2CCCCC2)C2CCS(=O)(=O)C2)cc1 (configuration not stated)	-6%	-7	1%	-2%	-18%	i
CC(=O)NCCNc1ccnc(-c2ccccc2C)n1	-3%	nt	nt	nt	nt	nt
O=C(Cn1nnc(-c2ccccc2)n1)c1ccccc1	nt	-22	23%	?	2%	-3%
N#CC(c1ccc(Cl)nn1)c1ccccc1Cl (configuration not stated)	59%	-63*	22%	3%	-10%	nt
COc1ccc2c(c1)C(n1cccc1)C(=O)N2C (configuration not stated)	nt	24	nt	nt	nt	nt
CCOC(=O)c1ccc(NC(=O)c2nc[nH]c2C(=O)NC)cc1	-7%	6	nt	nt	-10%	i
COc1ccc(C(c2nnnn2Cc2ccc(F)cc2)N2CCN(c3ccc(OC)cc3)CC2)cc1 (configuration not stated)	0%	30	?	3.2µM*	-16%	nt
CSc1nnc(CCNC(=O)c2ccccc2C(F)(F)F)n1-c1ccc(F)cc1	-15%	nt	nt	nt	8%	-5%
O=C(Nc1ccccc1)Nc1ncc([N+](=O)[O-])s1	10µM*	-98*	?	7.1µM*	?	10µM*
Cc1cc2c(cc1C)C(c1ccccc1OC(C)C)CC(=O)N2 (configuration not stated)	-13%	18	1µM*	?	-18%	?
COc1cc2c(cc1OC)CN(C(=O)CSC1=NCCS1)CC2	?	-69*	nt	nt	-25%	-15%
COc1cc(CNC(C)(C)CO)ccc1OCC(=O)NC(C)(C)C	-12%	4	?	4%	-11%	-13%
